Experimental data taken from PubChem BioAssay (EPA / NIEHS).
The source made the active and inactive calls. The calls were made as follows: active = hit-call score of the fitted dose curve at least 0.9, where 1 is the maximum; inactive = score below 0.9.

How the values were obtained:
[1] = APR_HepG2_CellCycleArrest_1hr: Apredica 1-hour HepG2 Assay for Cell Cycle Arrest (AID 2282666); conditions: high-content imaging, actives raise or lower the signal
How it was run: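 Cell cycle arrest scored from nuclear DNA content (Hoechst 33342) using high-content imaging of fixed HepG2 cells after 1 h treatment across 0.39–200 uM, in duplicate. Gain or loss fitted relative to 0.5% DMSO.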

[2] = APR_HepG2_MicrotubuleCSK_1hr: Apredica 1-hour HepG2 Assay for Microtubule CSK Stabilty (AID 2282669); conditions: HepG2 microtubule cytoskeleton imaging, actives raise or lower the signal
How it was run: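 Alpha-tubulin immunofluorescence, imaged by automated high-content microscopy with Hoechst nuclear segmentation, measured cytoskeletal change after 1 h dosing of HepG2 at 0.39–200 uM in 0.5% DMSO. Activity fitted in both directions relative to DMSO.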

[3] = APR_HepG2_NuclearSize_1hr: Apredica 1-hour HepG2 Assay for Nuclear Size (AID 2282670); conditions: high-content imaging, actives raise or lower the signal
How it was run: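 Nuclear size measured by high-content imaging of Hoechst 33342 nuclear stain after formaldehyde fixation; human HepG2 line exposed 1 hr to compounds at 0.39–200 uM in 0.5% DMSO, with bidirectional curve fitting relative to DMSO.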

[4] = APR_HepG2_p53Act_1hr: Apredica 1-hour HepG2 Assay for p53 Activation (AID 2282671); conditions: high-content imaging, actives raise or lower the signal
How it was run: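 After 1 h exposure (0.39–200 uM, 0.5% DMSO final, duplicates), fixed HepG2 cells were labelled with anti-p53 antibody plus Hoechst nuclear stain. Fluorescence quantified by automated 20x imaging; changes fitted in both directions against DMSO.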

[5] = APR_HepG2_MitoticArrest_1hr: Apredica 1-hour HepG2 Assay for Mitotic Arrest (AID 2282672); conditions: high-content imaging, actives raise or lower the signal
How it was run: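 Ten-point concentration series (0.39 to 200 uM, duplicates, 0.5% v/v DMSO) applied to human HepG2 liver cells for 1 hr. High-content imaging of phospho-histone H3 and Hoechst-stained nuclei after fixation and permeabilization; DMSO-normalised bidirectional fit.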

[6] = APR_HepG2_P-H2AX_1hr: Apredica 1-hour HepG2 Assay for H2AX Phosphorylation (AID 2282673); conditions: high-content imaging, actives raise or lower the signal
How it was run: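 Phospho-H2A.x immunofluorescence (1:200, FITC secondary) plus Hoechst nuclear stain, quantified by high-content imaging in HepG2 after 1 hr compound exposure. Ten concentrations, 0.39 to 200 uM, in duplicate with 0.5% DMSO; fit both directions against DMSO.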

[7] = APR_HepG2_MitoMass_1hr: Apredica 1-hour HepG2 Assay for Mitochondrial Mass (AID 2282674); conditions: high-content imaging, actives raise or lower the signal
How it was run: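 Mitochondrial mass is taken from MitoTracker Red CMXRos (250 nM, 30 min, pre-fixation) fluorescence imaged at 20x in HepG2 cells. Exposure lasted 1 hr across ten concentrations, 0.39 to 200 uM, 0.5% DMSO; DMSO baseline, bidirectional fitting.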

[8] = APR_HepG2_MitoMembPot_1hr: Apredica 1-hour HepG2 Assay for Mitochondrial Membrane Potential (AID 2282675); conditions: imaging, actives raise or lower the signal
How it was run: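 Mitochondrial membrane potential read as MitoTracker Red CMXRos intensity by automated imaging of fixed HepG2 cells. Dye at 250 nM for 30 min pre-fixation; compounds 0.39 to 200 uM for 1 hour, duplicate wells, 0.5% DMSO.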

[9] = APR_HepG2_NuclearSize_24hr: Apredica 24-hour HepG2 Assay for Nuclear Size (AID 2282907); conditions: high-content imaging, actives raise or lower the signal
How it was run: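 Nuclear size is measured by fluorescence high-content imaging of Hoechst-labelled HepG2 nuclei after 24 hr of treatment (0.39–200 uM, 0.5% DMSO). Cells are fixed in 3.7% formaldehyde before staining, and DMSO serves as the baseline for bidirectional curve fitting.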

[10] = APR_HepG2_CellLoss_24hr: Apredica 24-hour HepG2 Assay for Cell Loss (AID 2282908); conditions: high-content imaging;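 as to AC50: fit in both directions so a hit may be cell loss or gain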
How it was run: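 Nuclear count serves as the viability measure: treated cells are fixed, permeabilized and labelled with Hoechst 33342, and six images per well are analysed to identify valid nuclei. Doses span 0.39–200 uM, and activity in either direction is scored against DMSO.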

[11] = APR_HepG2_MicrotubuleCSK_24hr: Apredica 24-hour HepG2 Assay for Microtubule CSK Stabilty (AID 2282909); conditions: HepG2 microtubule cytoskeleton imaging, actives raise or lower the signal
How it was run: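 Compounds were applied to HepG2 cells for 24 hours across 0.39–200 uM in duplicate, with final DMSO at 0.5% v/v. Fixed, permeabilized cells were labeled for alpha-tubulin and nuclei, and tubulin fluorescence was quantified by imaging, fitted bidirectionally against DMSO.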

[12] = APR_HepG2_MitoticArrest_24hr: Apredica 24-hour HepG2 Assay for Mitotic Arrest (AID 2282910); conditions: high-content imaging, actives raise or lower the signal
How it was run: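 High-content imaging of fixed HepG2 cells labeled with Hoechst 33342 and anti-phospho-histone H3, after 24 h treatment. Ten concentrations 0.39 to 200 uM in duplicate, final DMSO 0.5%; changes fitted both directions relative to DMSO.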

[13] = APR_HepG2_MitoMembPot_24hr: Apredica 24-hour HepG2 Assay for Mitochondrial Membrane Potential (AID 2282911); conditions: imaging, actives raise or lower the signal
How it was run: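 Cells are dosed for 24 hr across 0.39 to 200 uM with solvent held at 0.5% DMSO. They are then stained with 250 nM MitoTracker Red CMXRos for 30 min, fixed in 3.7% formaldehyde and imaged.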

[14] = APR_HepG2_MitoMass_24hr: Apredica 24-hour HepG2 Assay for Mitochondrial Mass (AID 2282912); conditions: high-content imaging, actives raise or lower the signal
How it was run: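 After 24 hr of treatment at 0.39 to 200 uM, HepG2 cells take up 250 nM MitoTracker Red CMXRos for 30 min and are then fixed with 3.7% formaldehyde. Per-well images are quantified, and any change in either direction is scored against solvent.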

[15] = APR_HepG2_p53Act_24hr: Apredica 24-hour HepG2 Assay for p53 Activation (AID 2282913); conditions: high-content imaging, actives raise or lower the signal;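 also: p53 protein immunofluorescence averaged per cell in HepG2 with Hoechst nuclei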
How it was run: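 Human HepG2 liver cells; 24 hr cpd treatment, 0.39–200 uM, 0.5% DMSO final. Fixed in 3.7% formaldehyde, permeabilized with 0.5% Triton X-100, stained with anti-p53/Cy5 plus Hoechst 33342. Six images per well at 20x; gain or loss vs DMSO.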

[16] = APR_HepG2_CellCycleArrest_72hr: Apredica 72-hour HepG2 Assay for Cell Cycle Arrest (AID 2282914); conditions: high-content imaging, actives raise or lower the signal
How it was run: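 Read-out is Hoechst-stained nuclear DNA content measured by automated fluorescence imaging (20x, six images per well), fitted in both directions relative to DMSO. Human HepG2 liver cells received 0.39–200 uM compound for 72 hr at 0.5% v/v DMSO.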

[17] = APR_HepG2_CellLoss_72hr: Apredica 72-hour HepG2 Assay for Cell Loss (AID 2282915); conditions: high-content imaging
How it was run: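 Cell number comes from Hoechst 33342-labelled nuclei, imaged at 20x after 3.7% formaldehyde fixation. Dosing was 0.39–200 uM, ten concentrations in duplicate, 0.5% DMSO final, for 72 h. Bidirectional fit relative to DMSO baseline.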

[18] = APR_HepG2_StressKinase_1hr: Apredica 1-hour HepG2 Assay for Stress Kinase (AID 2282906); conditions: HepG2 stress kinase (phospho-c-Jun) imaging, actives raise or lower the signal
How it was run: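 High-content imaging of phospho-c-Jun immunostaining (with Hoechst nuclear identification) after a 1 h exposure of HepG2 cells to 10 concentrations from 0.39 to 200 uM, final DMSO 0.5%. Fitted bidirectionally against DMSO.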

[19] = APR_HepG2_CellCycleArrest_24hr: Apredica 24-hour HepG2 Assay for Cell Cycle Arrest (AID 2282905); conditions: imaging, actives raise or lower the signal;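 also: cell cycle arrest scored as ratio of 2N to 4N nuclear DNA content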
How it was run: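 Compounds (0.39 to 200 uM, final DMSO 0.5% v/v) are applied to HepG2 cells for 24 hours; cells are then fixed, permeabilized and nuclei labeled with Hoechst 33342. Automated imaging measures DNA content, and activity is fitted in both directions against DMSO.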

Measured: AC50

CCOP(=S)(Oc1cnc(C(C)(C)C)nc1)OC(C)C (stereo unspecified)
inactive: [1] | [2] | [3] | [4] | [5] | [6] | [7] | [8] | [9] | [10] | [11] | [12] | [13] | [14] | [15]
active: [16] 113 µM | [17] 82.7 µM

CCCCSP(=O)(SCCCC)SCCCC
inactive: [1] | [2] | [3] | [4] | [5] | [6] | [7] | [8] | [18] | [9] | [10] | [11] | [12] | [13] | [14] | [15] | [16]
active: [17] 87.3 µM

CCOP(=O)(NC(C)C)Oc1ccc(SC)c(C)c1 (stereo unspecified)
inactive: [1] | [2] | [3] | [4] | [5] | [6] | [7] | [8] | [18] | [9] | [10] | [11] | [12] | [13] | [14] | [15] | [16]
active: [17] 89.2 µM

CCCSP(=O)(OCC)SCCC
inactive: [1] | [2] | [3] | [5] | [6] | [7] | [8] | [19] | [18] | [9] | [10] | [11] | [12] | [13] | [14] | [16] | [17]

CSc1nc(NC(C)C)nc(NC(C)C)n1
inactive: [1] | [2] | [3] | [4] | [5] | [6] | [7] | [8] | [19] | [9] | [10] | [11] | [12] | [13] | [15] | [16] | [17]

Cc1ccn2nc(S(=O)(=O)Nc3c(F)cccc3F)nc2n1
inactive: [1] | [2] | [3] | [5] | [6] | [7] | [8] | [9] | [10] | [12] | [13] | [16] | [17]

COc1ccc(C(=CC(=O)N2CCOCC2)c2ccc(Cl)cc2)cc1OC
inactive: [1] | [2] | [3] | [4] | [5] | [6] | [7] | [8] | [19] | [9] | [10] | [12] | [15] | [16]
active: [13] 8.19 µM | [17] 31.1 µM

CCOP(=S)(OCC)SCCSCC
inactive: [1] | [2] | [3] | [4] | [5] | [6] | [7] | [8] | [19] | [9] | [10] | [12] | [13] | [15] | [16] | [17]

S=C1NCCN1
inactive: [1] | [2] | [3] | [4] | [5] | [6] | [7] | [8] | [19] | [9] | [10] | [11] | [12] | [13] | [14] | [15] | [16] | [17]

CC[C@H](C)[C@H]1O[C@]2(C=C[C@@H]1C)C[C@@H]1C[C@@H](C/C=C(\C)[C@@H](O[C@H]3C[C@H](OC)[C@@H](O[C@H]4C[C@H](OC)[C@@H](NC)[C@H](C)O4)[C@H](C)O3)[C@@H](C)/C=C/C=C3\CO[C@@H]4[C@H](O)C(C)=C[C@@H](C(=O)O1)[C@]34O)O2
active: [4] 26.8 µM | [6] 16.8 µM | [18] 17.6 µM | [10] 2.55 µM | [12] 12.7 µM
inactive: [1] | [2] | [3] | [5] | [7] | [8] | [9] | [13] | [15] | [16] | [17]
